Assay outcomes as filed in PubChem.
Compounds with a hit are over-represented: about 3.2% of the library has one in this group of screens.
USP2a block: inhibitors of human ubiquitin-specific protease USP2a; USP2 core, Ub-CHOP2 coupled fluorogenic reporter, 485/531; Potency, µM (highest dose often 38.3 µM), for the others: at the top dose activity change, negative = inhibition, usual class: inhibitors; actives 0.01% (n = 330,000); AID 463254;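 note: potency is the fitted concentration of half-maximal effect; plate controls were DMSO wells for no effect and full inhibition by NEM control for full effect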
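Cell-free coupled assay: 10nM USP2 core preincubated 30min RT with compound in Tris-HCl pH 8.0/CaCl2/CHAPS buffer, then 25nM Ub-CHOP2 and 25nM reporter substrate; fluorescence (Ex 485/Em 531) read after 60min RT, normalized to NEM inhibition, concentration-response curves fitted.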
VDR inh: blocks the human vitamin D receptor; AID 504847; actives 0.93% (n = 400,000); Potency, µM, inactives show max response, negative = inhibition, actives largely listed as inhibitors; P11473; VDR-SRC2-3 peptide fluorescence polarization, 2 h; note: potency is the fitted concentration of half-maximal effect
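Measured by FP: displacement of SRC2-3 coactivator peptide from VDR by library compounds, following a two-hour ambient incubation.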
PLK1 PBD block: blocks phosphopeptide binding to human PLK1 polo-box domain | P53350 | Plk1 PBD binding of FITC phosphopeptide, fluorescence polarization | Potency, µM, without a hit: max response, negative = inhibition, actives largely listed as inhibitors | actives 2.8% (n = 360,000); note: potency is the fitted concentration of half-maximal effect; series mostly up to about 57 µM; nearly all actives have a fitted effect of over 65% in size
Target sequence (P53350 whole entry, looked up, the tested form may be a part): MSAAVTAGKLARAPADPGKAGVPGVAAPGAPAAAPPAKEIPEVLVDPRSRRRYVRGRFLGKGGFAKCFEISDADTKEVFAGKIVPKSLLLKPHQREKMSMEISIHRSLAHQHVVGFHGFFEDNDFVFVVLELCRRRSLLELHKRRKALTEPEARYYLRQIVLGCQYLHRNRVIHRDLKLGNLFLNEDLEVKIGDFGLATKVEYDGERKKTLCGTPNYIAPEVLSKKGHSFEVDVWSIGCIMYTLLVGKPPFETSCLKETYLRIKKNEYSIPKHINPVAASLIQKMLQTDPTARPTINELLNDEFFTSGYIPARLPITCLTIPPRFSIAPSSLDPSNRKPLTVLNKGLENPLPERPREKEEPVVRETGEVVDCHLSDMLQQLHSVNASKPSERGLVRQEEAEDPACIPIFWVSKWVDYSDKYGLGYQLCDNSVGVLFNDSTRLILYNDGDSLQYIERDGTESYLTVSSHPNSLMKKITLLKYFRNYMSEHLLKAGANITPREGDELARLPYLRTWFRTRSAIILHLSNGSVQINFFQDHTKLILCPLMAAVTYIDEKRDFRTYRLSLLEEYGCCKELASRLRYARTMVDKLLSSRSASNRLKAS
Coupling enz: coupling enzyme interference in Giardia aldolase counter-screen | activity change, negative = inhibition, % at 58.2 µM, hits read low | coupling enzyme system counterscreen, AmpLite Red fluorescence | actives 0.67% (n = 290,000); in the data active = activity change below about -30%
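Coupling enzymes only (glyceraldehyde-3-phosphate) + compound, at 57.5 uM final, 10 min RT; add substrate/coupling/AmpLite Red mix, 20 min RT; fluorescence ex 525/em 598 nm. Actives flag coupling-system interference.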
USP1 inh: blocks the human USP1/UAF1 deubiquitinase complex; Potency, µM (highest dose often 57.1 µM), for inactives: at the highest dose activity change, negative = inhibition, actives largely listed as inhibitors; actives 0.23% (n = 390,000); recombinant USP1/UAF1, Ub-Rhodamine cleavage fluorescence; AID 743255; O94782; note: potency is the fitted concentration of half-maximal effect; nearly all actives have a fitted effect of over 60% in size
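USP1/UAF1 complex at 1 nM was preincubated with compound for 15 min at room temperature, then Ub-Rho substrate (150nM final) was added. Fluorescence (480/540 nm) was read kinetically, 6 reads every 60 seconds.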
GALK inhibitor: inhibitors of human galactokinase; P51570; Purified GALK, Kinase-Glo residual ATP luminescence; Potency, µM (series often up to 57.5 µM), for the others: at the top dose activity change, negative = inhibition, hits mostly inhibitors; actives 0.007% (n = 270,000); note: potency is the fitted concentration of half-maximal effect
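The enzyme phosphorylates galactose (100 uM) using ATP (35 uM); inhibition is detected as higher residual ATP, quantified by bioluminescence after 1 h reaction at room temperature, pH 8.0.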
Active calls of the source: *; ? = inconclusive; nt = no result given; ! = repeats disagree. Unless noted, calls come from the whole dose curve; as a rule, active = well fitted curve in the direction sought with a large enough effect; inconclusive = small, poorly fitted or top-dose-only effect, or another doubt; inactive = no such curve, though single readings can be large; an effect the other way counts as inactive or inconclusive. Unless noted, % is set by controls: 0 for no effect and ±100 for the full control effect.

SMILES	USP2a block	VDR inh	PLK1 PBD block	Coupling enz	USP1 inh	GALK inhibitor
CCOn1c(=O)c(-c2ccc(Cl)cc2)[n+]([O-])c2ccccc21	0%	?	21µM*	0	-10%	0%
COc1ccc(C2=CC(c3ccco3)n3ncnc3N2)cc1 (centres undefined)	?	11%	34µM*	-9	?	7%
O=[N+]([O-])c1ccc(S(=O)(=O)N2CCSC2c2ccco2)cc1 (centres undefined)	2%	79µM*	12µM*	-8	-27%	nt
NS(=O)(=O)c1cccc(NC(=O)CCN2C(=O)C3CCCCC3C2=O)c1 (centres undefined)	5%	-2%	3%	nt	-14%	nt
N#Cc1c(NC(=O)c2cc(C3CC3)on2)sc2c1CCC2	0%	?	27µM*	5	-1%	0%
O=C(Cn1cc2c(n1)CCCCC2)NCc1ccccc1	0%	-6%	30µM*	0	-7%	3%
CCC(C(=O)Nc1ccccc1Cl)n1nc(C)c2c(C)n(-c3ccccc3)nc2c1=O (centres undefined)	2%	-10%	21µM*	nt	-28%	-6%
CC(=O)OC[C@@]1(O)C[C@]23CCC4c5ccoc5CC[C@@]4(C)C2CCC1C3 (some centres undefined)	nt	-3%	nt	-1	nt	nt
CC(NC(=O)c1ccncc1)c1ccc(Br)cc1 (centres undefined)	nt	5%	-9%	nt	-16%	nt
COc1cc(CC(=O)O)ccc1OCc1ccccc1	4%	-9%	2%	-2	-6%	nt
COc1ccc(Cl)cc1NS(=O)(=O)c1ccc(OC)c(OC)c1	-1%	4%	-6%	-3	-4%	0%
Cc1nnc(SCC(=O)NC(=O)NC(C)(C)C)n1N	3%	-18%	27µM*	3	-18%	2%
CC1CCCN(S(=O)(=O)c2ccc(NC(=O)CNC3CCCC3)cc2)C1 (centres undefined)	-1%	5%	-14%	2	-3%	-1%
CN(C)c1ccc(NC2=C(Cl)C(=O)c3ccccc3C2=O)cc1	-2%	-22%	-18%	-43*	?	nt
COc1ccc(NC(=O)CCCS(=O)(=O)c2nc(-c3ccc(OC)c(OC)c3)cc(C(F)(F)F)n2)cc1OC	nt	79µM*	nt	nt	?	nt
CN1C(=O)CC(Nc2cccc3cccc(N)c23)C1=O (centres undefined)	-6%	-17%	-5%	-41*	?	-2%
Cc1nc2sc(C(c3ccc(F)cc3)N3CCN(C(=O)c4ccco4)CC3)c(O)n2n1 (centres undefined)	-4%	3%	-2%	6	2%	0%
CC(=O)Nc1ccc(SCCN2CC[C@@H](C(C)(C)C)CCC2=O)cc1	0%	-25%	11µM*	nt	?	nt
O=S(=O)(Nc1ccccc1Cl)c1cc(NC(=S)NCCN2CCOCC2)ccc1Cl	-6%	-17%	-29%	3	-11%	7%
CCc1ccccc1OCC(=O)Nc1cccc(S(=O)(=O)NCc2ccco2)c1	-12%	-16%	-26%	nt	-12%	nt
O=C(CSc1nnc2c3ccccc3c3ccccc3c2n1)Nc1ccccc1	4%	nt	nt	-44*	nt	nt
CCOC(=O)CNC(=O)CC(c1cc(OC)c(OC)c(OC)c1)N1Cc2ccccc2C1=O (centres undefined)	nt	17%	nt	nt	-22%	nt
N#Cc1c(C#N)c(SSc2c(C#N)c(C#N)c(N)n2-c2ccccc2)n(-c2ccccc2)c1N	nt	?	2.7µM*	nt	6%	nt
Cc1ccc([C@H]2C(C(=O)O)=CC[C@@H](c3cccs3)N2S(=O)(=O)c2ccc(C)cc2)cc1	1%	-4%	-21%	nt	-13%	nt
COc1ccc(-c2nc(NC(C)=O)sc2-c2ccc(OC)cc2)cc1	-12%	-6%	-3%	-52*	-10%	1%
SMILES	USP2a block	VDR inh	PLK1 PBD block	Coupling enz	USP1 inh	GALK inhibitor
S=C1NCN(Cc2ccco2)CN1c1cccc2ccccc12	1%	-18%	-9%	1	-13%	5%
COCCn1c(SCc2ccc(F)cc2)nc2c1c(=O)[nH]c(=O)n2C	1%	?	11µM*	-4	-6%	-1%
CC1=CC(=NOC(=O)/C=C/c2ccccc2)C=C(C)C1=O	3%	?	19µM*	-45*	-11%	-2%
O=C1Cc2ccccc2C(=O)N1c1ccccc1	-2%	-1%	1%	-1	?	-2%
Cc1ccc2nc(SCC(=O)Nc3cc(C)on3)c(C)cc2c1	-2%	-26%	-2%	1	-11%	-3%
Cn1c(=O)c2c(nc(NCc3ccccc3)n2C)n(C)c1=O	6%	-4%	-1%	2	-18%	2%
Cc1nn(-c2ccccc2)c2c1C1(C(=O)N3c4c(cccc41)C(C)CC3(C)C)C(C#N)=C(N)O2 (centres undefined)	3%	113%	?	-59*	-23%	-1%
CCOC(=O)c1c(-c2ccccc2)csc1NC(=O)c1cc(-c2ccc(Br)cc2)on1	nt	79µM*	nt	nt	-21%	nt
O=S(=O)(NCC1CCCO1)c1cccc(C(F)(F)F)c1 (centres undefined)	2%	-6%	-1%	3	-5%	1%
Cc1c(-c2ccccc2)sc(N)c1C(=O)N1CCOCC1	2%	-4%	24µM*	-18	5%	1%
CCN(CC(=O)Nc1ccc(NC(C)=O)cc1)C(=O)COc1ccccc1Cc1ccccc1	0%	12%	-7%	nt	1%	2%
CCCCCCCC1(C)NC(=O)NC1=O (centres undefined)	-1%	6%	-10%	7	-11%	6%
S=C(NCc1ccc(Cl)cc1)Nc1ccc(Cl)cc1Cl	5%	-19%	-10%	1	0%	0%
CC1(C)Cc2c(sc(NC(=O)c3ccccc3)c2C(=O)O)CO1	-8%	-19%	13µM*	-19	-4%	1%
O=C1NC(=O)/C(=C\c2ccc(Cl)nc2)S1	-2%	?	27µM*	6	-16%	-6%
COc1ccc(-c2cc3c(nn2)-c2ccccc2C3=O)cc1	1%	79µM*	24µM*	-10	-22%	14%
CCOC(=O)C1CCN(C(=O)Nc2ccc3c(c2)nc(C)n3C)CC1	0%	-4%	-7%	-5	-8%	-1%
COc1ccc(-c2cn(-c3ccc(C)c(C)c3)c(=S)[nH]2)cc1OC	1%	-27%	30µM*	2	-5%	-1%
Cc1ccc(S(=O)(=O)N2CC(=O)NC(=O)C2)cc1	3%	-3%	7%	0	-9%	-1%
COc1ccc(-c2csc(NC(=O)CSc3n[nH]c(N)n3)n2)cc1	0%	-16%	27µM*	3	-3%	11%
